Rows were chosen to be rich in hits. Some 10% of all compounds tested hit in one or more screens of this group.
JMJD2A Tudor inh = qHTS Assay for Inhibitors of JMJD2A-Tudor Domain | Potency, µM (highest dose often 114 µM), usual class: inhibitors | AlphaScreen JMJD2A-Tudor / H3K4me3 peptide binding | AID 504339, 2011 | Lysine-specific demethylase 4A (Homo sapiens), O75164 | hit rate 4.4% among 390,000; further: nearly all actives have a fitted effect of over 50% in size
HP1b binding inh = HTS for Inhibitors of HP1-beta Chromodomain Interactions with Methylated Histone Tails; Chromobox protein homolog 1 (Homo sapiens), P83916; AlphaScreen HP1-beta / biotin-H3K9me3 peptide binding; Potency, µM (highest dose often 114 µM), actives largely listed as inhibitors; hit rate 0.56% among 390,000; further: nearly all actives have a fitted effect of over 70% in size
Target sequence (P83916 whole entry, looked up): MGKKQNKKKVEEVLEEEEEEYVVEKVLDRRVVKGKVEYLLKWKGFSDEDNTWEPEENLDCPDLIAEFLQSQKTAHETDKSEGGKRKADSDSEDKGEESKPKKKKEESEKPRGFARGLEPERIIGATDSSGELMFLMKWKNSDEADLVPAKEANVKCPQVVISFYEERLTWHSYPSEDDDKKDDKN
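HP1-beta protein (50 nM final) preincubated 30 min at room temperature with biotinylated H3(1-18)K9me3 peptide (50 nM) in PBS pH 7.4, 0.01% Tween-20, then compound added for 30 min. AlphaScreen streptavidin donor/nickel chelate acceptor beads (10 ug/mL final), 30 min dark, luminescence read.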
BAZ2B inh = qHTS Assay for Inhibitors of BAZ2B; Potency, µM (highest dose often 114 µM), usual class: inhibitors; AlphaScreen BAZ2B-H3K14Ac peptide displacement; hit rate 4.4% among 360,000; Bromodomain adjacent to zinc finger domain protein 2B (Homo sapiens), Q9UIF8; further: nearly all actives have a fitted effect of over 60% in size
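Complex of BAZ2B and biotin-H3K14Ac (50 nM apiece) forms over 30 min at RT, then faces library compounds up to 110 uM for another 30 min; AlphaScreen beads added, 20 min dark incubation, luminescence read.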
G9a inh = qHTS Assay for Inhibitors of Histone Lysine Methyltransferase G9a. G9a H3K9 monomethylation, AlphaScreen, 2 h. hit rate 8.8% among 350,000. Potency, µM (titrated, usually from 102 µM), hits mostly inhibitors. Histone-lysine N-methyltransferase EHMT2 (Homo sapiens), Q96KQ7; further: nearly all actives have a fitted effect of over 75% in size
Target sequence (Q96KQ7 913-1193 limits assumed): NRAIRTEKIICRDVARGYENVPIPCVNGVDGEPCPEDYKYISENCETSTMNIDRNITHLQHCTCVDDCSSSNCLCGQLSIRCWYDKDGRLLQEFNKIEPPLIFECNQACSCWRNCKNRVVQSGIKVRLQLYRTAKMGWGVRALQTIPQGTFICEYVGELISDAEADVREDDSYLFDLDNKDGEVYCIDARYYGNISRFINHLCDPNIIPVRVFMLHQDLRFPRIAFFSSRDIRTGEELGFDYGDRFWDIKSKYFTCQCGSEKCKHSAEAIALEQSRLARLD
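Chemiluminescent proximity detection of H3K9 monomethylation, read after 10 min bead incubation in the dark. Reaction: 20 nM G9a, 500 nM biotin-H3K9 peptide, 20 uM SAM cofactor, 2 h, room temperature, following 15 min enzyme-compound preincubation.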
GLS inh = qHTS for Inhibitors of Glutaminase (GLS). Glutaminase kidney isoform, mitochondrial (Homo sapiens), O94925. GLS enzymatic activity, qHTS titration. Potency, µM (series often up to 45.5 µM), actives largely listed as inhibitors. hit rate 0.21% among 410,000
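hKGA in 45 mM KH2PO4 pH 8.2, 0.02% Tween-20 with pin-transferred compounds; 1 mM L-glutamine (stock) plus glutamate oxidase/HRP/Amplex Red coupling added. Fluorescence read initially and after 30 min at RT.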
Hits are given with their value; n = inactive; u = inconclusive; x = no result given; [ ] = remark or other dose. The call rests on the fitted dose curve; in most records, active means well fitted curve in the direction sought with a large enough effect; inconclusive means small, poorly fitted or top-dose-only effect, or another doubt; inactive means no such curve, though single readings can be large; an effect the other way counts as inactive or inconclusive.

SMILES	JMJD2A Tudor inh	HP1b binding inh	BAZ2B inh	G9a inh	GLS inh
CC(C)c1ccc(/C=N/n2c(-c3ccccc3)n[nH]c2=S)cc1	u	n	n	n[0.501 µM]	u
CCC(=O)c1ccc(OCCn2cncn2)cc1	n	n	n	n[12.7 µM]	n
COc1cccc(C2=Nn3c(nnc3-c3ccc(OC)c(OC)c3)SC2)c1	n	x	x	x	x
Cc1nn(-c2ccccc2)c(C)c1/C=N/Nc1nc2ccccc2[nH]1	56µM	u	u	u	n
Cc1ccc(C(=O)C[n+]2cc(Br)cc(Br)c2)cc1[N+](=O)[O-]	u	n	u	50µM	n
Cc1cc(O)c(C=O)c2c1C(=O)Oc1c(CO)c(O)c3c(c1O2)C(O)OC3=O (stereo unspecified)	3.2µM	u	20µM	u	n
O=C(Oc1cccc(C(=S)N2CCOCC2)c1)c1ccccc1	n	u	n	7.08µM	n
CCc1ccccc1NC(=O)CSc1nc2n[nH]c(C)c2c(=N)n1-c1ccc(OC)cc1	n	n	n	n	11µM
C=CCCC(=O)N1C[C@H]2CCN(C)[C@H]2C[C@H]1c1ccccc1	x	x	x	x	n
Cc1ccc(NC(=O)CSc2n[nH]c(-c3cccnc3)n2)c(Br)c1	n	n	n	n	n
O=C(NC(Nc1nc2ccc([N+](=O)[O-])cc2s1)(C(F)(F)F)C(F)(F)F)c1ccccc1Cl	u	n	n	79µM	n
O=C(Nc1ccc(Cl)cc1Cl)C1CCC(=O)N1Cc1ccccc1Cl (stereo unspecified)	n	n	n	u	n
O=C(O)CSc1cc(C(=O)c2cc(F)ccc2O)cn2c(=O)c3c(-c4ccccc4)csc3nc12	56µM	n	56µM	50µM	n
COc1cc([N+](=O)[O-])ccc1NC(=O)CCN1C(=O)C2C3CCC(C3)C2C1=O (stereo unspecified)	n	n	n	n	n
COc1ccc(C(C)C)cc1S(=O)(=O)Nc1ccccn1	n	n	n	n[2.33 µM]	n
COc1ccc(CCNC(=O)CC2SC(=NCc3ccccc3OC)NC2=O)cc1 (stereo unspecified)	n	n	n	u	n
Cc1ccc(NS(=O)(=O)c2ccc3c(c2)CCCN3C(=O)C2CCC2)cc1Cl	n	n	n	n	n
CNC(=O)Nc1ccc2snnc2c1	n	n	n	50µM	n
CN(C)CCN1C(=O)C(=O)/C(=C(/O)c2ccc3c(c2)OCCO3)C1c1ccccn1 (stereo unspecified)	n	n	56µM	32µM	n
CCOC(=O)/C=C1\SCC(=O)N1CC(=O)NC(C)C	n	n	n	3.55µM	n
Cc1ccc(O)c(N=Nc2ccc(S(=O)(=O)N3CCCC3)cc2)c1	u	n	4µM	8.9µM	n
O=C(CN1CCCCC1)Nc1ccc(S(=O)(=O)N2CCOCC2)cc1	n	n	n	u	n
COc1ccc(CN2CCC(C(=O)N3CCN(c4ccccc4F)CC3)CC2)cc1OC	0.89µM	u	56µM	u	n
O=C(CCN1CCCCCC1)Nc1ccccc1F	n	n	x	x	n
Oc1c(N=Nc2nn[nH]n2)ccc2ccccc12	x	x	x	x	20µM
SMILES	JMJD2A Tudor inh	HP1b binding inh	BAZ2B inh	G9a inh	GLS inh
CCCOc1ccccc1N1C(=O)CC(N(O)c2ccccc2)C1=O (stereo unspecified)	n	n	n	x	1.1µM
COc1ccc(C=CC(=O)c2cc(O)ccc2O)cc1	39.8µM	u	x	x	n
CCC(C)c1ccc(O)c(N)c1 (stereo unspecified)	u	n	n	2.8µM	n
CCCn1c(SCCC(=O)O)nc2ccccc21	n	n	n	n	n
O=C(c1cccc(F)c1)N1CCC2(CCCN(c3ccccc3)C2)CC1	x	x	x	n[12.7 µM]	x
O=C(CSCc1ccc(Cl)cc1)Nc1ccc(S(=O)(=O)N2CCOCC2)cc1	n	n	n	u	n
FC(F)(F)c1nnc2sc(-c3ccccn3)nn12	n	n	n	n	n
O=c1c2ccccc2nnn1CSc1ccccc1	n	n	n	n	n
c1ccc2c(c1)CCN(c1nc(CN3CCOCC3)nc3sc4c(c13)CCCC4)C2	n	u	35µM	u	n
CCCCn1cnc2c1c(=O)n(C)c(=O)n2C	n	n	n	n	n
CN1CCN(C(=S)NC(=O)c2ccc(S(=O)(=O)N3CCOCC3)cc2)CC1	44.7µM	n	u	u	n
COc1ccccc1CNC(=O)Cn1c(-c2ccc(F)cc2)cc(C(C)=O)c1C	n	n	n	n	n
CCCC[n+]1c2ccccc2cc2ccccc21	39.8µM	n	56.2µM	1.26µM	5.62µM
CN(CCc1ccccn1)C(=S)NC(=O)c1ccco1	n	n	u	20µM	n
COc1ccc(Oc2c(O)c3ccccc3n(C)c2=O)cc1	n	n	n	44.7µM	n
NS(=O)(=O)c1ccc(NC(=S)NC(=O)C2CCCC2)cc1	n	n	n	71µM	n
COc1ccc(N/C(=C(/C(Cl)=C(Cl)Cl)[N+](=O)[O-])n2nnc3ccccc32)cc1	x	x	50µM	11µM	x
CCc1nc2ccc(C(=O)N(C)CC(=O)Nc3ccccc3C(F)(F)F)cc2nc1CC	n	n	x	x	n
O=S(=O)(c1ccc(NC(=S)N/N=C/c2ccc(O)c(O)c2)cc1)N1CCOCC1	u	n	u	x	u
COc1cc2[nH]c(=S)nc(NCCc3ccc(C)cc3)c2cc1OC	u	n	n	n	n
CCCC(=O)NC(c1ccc(Cl)cc1)c1ccc2cccnc2c1O (stereo unspecified)	n	n	n	n	n
CC(Sc1nnc(-c2cccnc2)n1N)C(=O)Nc1ccc2c(c1)OCCO2 (stereo unspecified)	n	n	n	56.2µM	n
Cc1ccc(-n2cc[nH]c2=S)c(C)c1	n	n	n	8.9µM	n
Cc1cccc(C=Nc2ccc3c(c2)oc2ccccc23)c1O	n	n	u	n	n
COc1ccc(OC)c(S(=O)(=O)N2CCN(c3ccc(F)cc3)CC2)c1	n	n	n	n	n
COc1ccc(N2CCN(C(=O)c3oc4ccccc4c3NC(=O)Cc3cccc(OC)c3)CC2)cc1	16µM	n	u	40µM	n
CC(=O)Nc1cccc(-c2ccnc3c2CC(C)(C(=O)NCCC(F)(F)F)O3)c1 (stereo unspecified)	x	x	x	x	n
COc1ccc(OCc2cn(CC(=O)c3ccc(O)cc3)nn2)cc1	n	n	x	x	n
CCOC(=O)c1c(C)n(C)c2ccc(OC)c(NC(=O)CN3CCN(C(=O)c4ccco4)CC3)c12	n	n	n	32µM	n
CCOC(=O)c1c(NC(=O)/C(C#N)=C/c2ccc(OC)cc2)sc2c1CCC2	n	n	n	n	n

Assay outcomes: PubChem BioAssay, National Center for Advancing Translational Sciences (NCATS)
